# PubChem BioAssay
# Test: Plasmodium falciparum growth inhibition, primary screen, strain 3D7, DAPI fluorescence, 100 nL (AID 1184);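 also: parasites grown inside human red blood cells in medium with human serum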
# Conditions: P. falciparum 3D7 growth, 3 d, higher = more signal
row,Structure (SMILES),z-score
1,CC(C)=CCCC(C)=CC(O)C1C=CC2C(=O)N(c3ccccc3)C(=O)C2N1Nc1ccc([N+](=O)[O-])cc1 (stereo not given),-0.0908
2,COCCCNC(=O)[C@]1(Cc2ccccc2)N=C(c2ccc(OCCCO)cc2)O[C@@H]1c1ccccc1N=[N+]=[N-],-2.7
3,COCCOC(=O)N1C(=O)[C@@]2(c3cc(C#CCC(C(=O)OC)C(=O)OC)ccc31)[C@H](c1ccc(OCCO)cc1)N1[C@H](c3ccccc3)[C@H](c3ccccc3)OC(=O)[C@H]1[C@@H]2C(N)=O,-1.96
4,CN(C)CCCN1C(=O)[C@@]2(Cc3ccccc31)c1ccccc1C(=O)N(Cc1ccccc1)[C@H]2c1ccc(CO)cc1,-1.47
5,CN(C)CCCCCCNC(=O)[C@@H]1C[C@@H]2C(=O)NCC(=O)N2[C@@H]1c1ccc(O)cc1,-0.107
6,O=[N+]([O-])c1ccc(C[n+]2ccc(-c3ccc(CO)cc3)cc2)o1,-1.29
7,COC(=O)[C@]1(Cc2ccccc2CN=[N+]=[N-])N=C(c2ccc(OCCCO)cc2)O[C@@H]1c1ccccc1,-2.17
8,CCCCCCC#C[Si](O[C@H](c1ccccc1)c1cn(Cc2cccc(Cl)c2)nn1)(C(C)C)C(C)C,-0.464
9,CN1C(=O)C2C=CC(C(O)c3ccc(F)cc3)N(N3CCCCC3)C2C1=O (stereo not given),-0.0184
10,COc1ccc([Si](C)(C)[C@H]2[C@H](CC(=O)N3CCC[C@H]3CO)O[C@@]3(C(=O)N(Cc4ccc(N5C(=O)c6cccc7cccc5c67)cc4)c4ccccc43)[C@@H]2C)cc1,-1.95
11,[N-]=[N+]=NCc1ccccc1[C@H]1OC(c2ccc(OCCCO)cc2)=N[C@@]1(Cc1ccccc1N=[N+]=[N-])C(=O)N1CCCCC1,-2.15
12,O=C1c2ccccc2C(=O)C2CC([C@H]3Oc4ccccc4S(=O)(=O)N4CCC[C@@H]34)=CCC12 (stereo not given in full),-1.24
13,C[C@H]1ON(c2ccccc2)[C@@H](c2ccccc2)[C@@H]1C(=O)N1C(=O)OC[C@@H]1c1ccccc1,-0.968
14,CN(C)C(=O)[C@@]1(CCC(=O)OC(C)(C)C)COC(c2ccc(OCCCO)cc2)=N1,0.388
15,Cc1ccc(S[C@]2(C(=O)O)CC(=O)N(C3CCCCC3)[C@@H]2c2ccc(CO)cc2)cc1,0.756
16,CC(C)CCC[C@@H](C)[C@H]1CC[C@@]2(C)C3=C(CC[C@]12C)[C@@]1(C)CC[C@H](OC(=O)c2ccc(N)cc2)C(C)(C)C1CC3 (stereo not given in full),0.0753
17,C=CC[C@@]1(C(=O)NCCN2CCOCC2)N=C(c2ccc(OCCCO)cc2)O[C@@H]1c1ccccc1,-0.825
18,C=CCC(OC(C)=O)[C@@H]1[C@@H](N(Cc2cccc3ccccc23)C(=O)Cc2ccc(F)cc2)c2cc(OCCCO)ccc2N1C(=O)Cc1ccc(OC)cc1 (stereo not given in full),-1.64

row,Structure (SMILES),z-score
1,COc1ccc(C#Cc2ccc3c(c2)[C@]2(C(=O)N3)[C@H](C(N)=O)[C@H]3C(=O)O[C@H](c4ccccc4)[C@H](c4ccccc4)N3[C@@H]2c2ccc(O)cc2)cc1,0.0021
2,CCOC(=O)C1=CC[C@@H](c2ccc(N(CC)CC)cc2)N(S(=O)(=O)c2ccc(C)cc2)[C@H]1c1ccc([N+](=O)[O-])cc1,-2.1
3,COC(=O)[C@@]1(Cc2ccc(F)cc2)[C@H]2c3cc(C(=O)N4CCCC4)n(Cc4ccccc4)c3C[C@H]2CN1C(=O)c1ccccc1,-0.443
4,O=C1O[C@H](c2ccccc2)[C@H](c2ccccc2)N2[C@H]1[C@@H](C(=O)N1CCCCCCC1)[C@]1(C(=O)Nc3ccccc31)[C@H]2c1ccc(O)cc1,0.61
5,COc1cc(NN2C(C(O)c3ccc(I)cc3)C=CC3C(=O)N(C)C(=O)C32)cc(OC)c1OC (stereo not given),-0.336
6,C=CCC(OC(C)=O)[C@@H]1[C@@H](N(Cc2ccc(-c3ccccc3)cc2)C(=O)c2cccc3ccccc23)c2cc(OCCCO)ccc2N1C(=O)c1ccc2ccccc2n1 (stereo not given in full),-0.714
7,COC(=O)c1c(CC[C@@H](CO)NC(=O)N[C@@H](C)Cn2cc(C3(O)CCCC3)nn2)oc(C(C)=O)c1C(=O)OC,-2.04
8,COC(=O)C(CC#Cc1ccc2c(c1)[C@]1(C(=O)N2)[C@H](c2ccc(O)cc2)N2[C@H](c3ccccc3)[C@H](c3ccccc3)OC(=O)[C@H]2[C@@H]1C(N)=O)C(=O)OC,0.38
9,COC(=O)[C@@]1(Cc2ccc(F)cc2)[C@H]2c3cc(C(=O)N(C)C)n(Cc4ccc(C)c(F)c4F)c3C[C@H]2CN1C(=O)c1ccccc1,-1.13
10,COc1ccc(C#Cc2ccc3c(c2)[C@]2(C(=O)N3)[C@H](c3ccc(OCCO)cc3)N3[C@H](c4ccccc4)[C@H](c4ccccc4)OC(=O)[C@H]3[C@@H]2C(=O)N2CCN(c3ncccn3)CC2)cc1,-1.31
11,COC(=O)[C@@]1(Cc2ccccc2)[C@H]2c3cc(C(=O)N(C)C)n(Cc4ccccn4)c3C[C@H]2CN1C(=O)c1ccccc1,-0.847
12,C/C=C/[C@@H](CCn1cc([C@H](O)c2ccccc2)nn1)[Si](C)(C)c1ccc(OC)cc1,-0.689
13,N#Cc1ccc(NN2C(C(O)c3ccco3)C=CC3C(=O)N(c4ccccc4)C(=O)C32)cc1 (stereo not given),1.1
14,C#CCOC(=O)N[C@H](C=CCCCC)c1ccccc1,-0.817
15,[N-]=[N+]=Nc1ccccc1[C@@H]1OC(c2ccc(OCCCO)cc2)=N[C@]1(CCS(=O)(=O)c1ccccc1)C(=O)NCc1ccccc1,-2.27
16,COc1cc(C(O)C2C=CC3C(=O)NC(=O)C3N2Nc2ccc(Cl)cc2Cl)cc(OC)c1OC (stereo not given),-0.395
17,C=CCN1C(=O)[C@@]2(O[C@@H](CCn3cc([C@H](O)c4ccccc4)nn3)[C@H]([Si](C)(C)c3ccc(OC)cc3)[C@H]2C)c2cc(NC(=O)c3ccc(OC)cc3)ccc21,-2.7
